Experimental data as given in ChEMBL document CHEMBL3988442, “University of Dundee, Small-Polar-MMV Screening Library” (2021).
Among all 48,000 compounds or so, about 13,000 (27%) showed an effect of 50% or more. This is one part of the list.

The compounds below were run on Wolbachia pipientis (assay: Anti-Wolbachia Cell-Based Screen). Conditions: 5 µM.
Format: functional
Parameters: scale not given: in the data most compounds retested in dose-response had high values

Compound	Percent Effect [%]
COCCN1C(=O)CC[C@]12CC[C@@H](NCc1cccnc1OC)CC2.O=C(O)C(F)(F)F.O=C(O)C(F)(F)F	-1.329
CN(C)C1CCN(C(=O)c2ccc(Cn3ccccc3=O)o2)CC1	-4.856
Cc1nccn1C1CCCN(C(=O)CCCNc2ncccn2)C1 (stereo unspecified)	106.9
CCN(CCc1nc2cc(C)ccc2[nH]1)C(=O)[C@@H](N)COC	2.321
CC(=O)N(Cc1noc(C)n1)C1CCN(Cc2ccon2)C1 (stereo unspecified)	2.71
Cc1n[nH]c(C2CN(CCCOc3cccc(Cl)c3)CCO2)n1 (stereo unspecified)	17.53
COc1cc(C)c(C(C)NC(=O)Nc2nnc(C)s2)cc1OC (stereo unspecified)	-2.297
CC(Cn1cccn1)C(=O)N1CCC(Nc2cccnn2)CC1 (stereo unspecified)	-6.529
O=C(NCc1cccs1)C1CNCC12CCOCC2.O=C(O)C(F)(F)F (stereo unspecified)	1.102
C=C(C)COCCNC(=O)C1CCCN1C(C)=O (stereo unspecified)	4.711
COc1ccc(-c2nnc(C(C)N3CCOC(C)(C)C3)o2)cc1 (stereo unspecified)	-4.024
CN(C)S(=O)(=O)N1CCN(c2nccc(C(F)(F)F)n2)CC1	-20.82
CN1C[C@@H](F)[C@@H](OCc2nc3ccccc3n2C)C1	6.816
CCN1CC(C(=O)NC(C)(C)CC)CC1=O (stereo unspecified)	-10.63
CC(C)(C)C(=O)NCc1cnn2ccccc12	-7.626
CCCS(=O)(=O)N1CCC(NC(=O)c2ccc(Cl)s2)CC1	8.314
Cc1nc(C)c(S(=O)(=O)NC(=O)c2sccc2C)s1	101.5
Cc1cc(F)ccc1S(=O)(=O)NCc1[nH]ncc1Br	19.22
COC(=O)c1ccc2c(-c3ccnc(NCCO)n3)c[nH]c2c1	85.03
CCNc1nc(-c2cccnc2)c(-c2ccnc(NS(C)(=O)=O)n2)s1	73.47
Cc1cc(N)nc(SC2CCN(c3ccccc3F)C2=O)n1 (stereo unspecified)	10.35
Cc1cc(C)n(CC(=O)N2Cc3cnc(C(C)(C)C)nc3C2)n1	-6.513
Cn1ccnc1CN1CCCCC1c1nc(-c2ccccc2)no1 (stereo unspecified)	18.03
CN(C)Cc1cn2c(n1)CN(C1CCOC1)CC2 (stereo unspecified)	93.96

Compound	Percent Effect [%]
O=C(NCc1cn2c(n1)CN(Cc1nccs1)CC2)C1CCC1.O=C(O)C(F)(F)F	-3.871
Nc1ccc(C(=O)N2C[C@@H]3CC[C@H](C2)N(Cc2ccccc2)C3)cn1	108.6
Cc1nc(CC(=O)N2CCCC2c2nc(-c3ccccc3)no2)cs1 (stereo unspecified)	-0.9344
CN(C)c1cc(CNC(=O)Nc2nccs2)ccn1	125
OCc1ccc(-c2nccn2CCc2nc3c(s2)CCCC3)o1	-5.43
O=C(Nc1ccc(-c2ccccc2)cn1)C1CCN(C(=O)C2CC2)CC1	26.94
Cn1cc(CN2CCC3(CCCN3S(C)(=O)=O)CC2)cn1	6.984
COCc1cc(C[C@@H]2CC[C@H](O)[C@@H](CNCC(C)C)O2)no1	-7.367
CNc1cncc(C2CCCN2C(=O)c2ccc3c(c2)CCC3)n1 (stereo unspecified)	112.1
Cc1cc(C(=O)N(C)Cc2ccccc2OCC(C)C)cc(=O)[nH]1	5.839
COc1nc2c(cc1C(=O)NCCCc1csc(N)n1)CCC2	-5.437
COc1ccccc1NC(=O)NCCCC(=O)Nc1cn[nH]c1	3.089
CC(C)CCNC(=O)C1CCCN1C(=O)Nc1cccc(F)c1 (stereo unspecified)	134.2
CCN(C(=O)CN(CC(N)=O)C(C)C)C1=CCCC1	4.298
Cc1cc(CNCC2(O)CCOCC2)ccc1Br	-3.743
COC(=O)c1cc(NS(=O)(=O)c2cn(C)cn2)c(F)cc1F	-3.496
Cc1cc(=O)c(C(=O)N2CCCCC2c2ccc(F)cc2)c[nH]1 (stereo unspecified)	-20.91
CCN(CC1CCOC1)S(=O)(=O)Cc1ccccc1Cl (stereo unspecified)	-1.168
COCC(=O)N1CCCC1c1ccnc(Nc2cnccn2)n1 (stereo unspecified)	-7.486
CN(Cc1ccccc1F)C(=O)c1ccoc1	5.435
CC(C)CN1CC[C@@H]2[C@@H]1CCN2C(=O)N1CCCC1.O=C(O)C(F)(F)F	-1.369
O=C(CCCOc1cccc(F)c1)N1CCCC(n2cncn2)C1 (stereo unspecified)	133
COc1cc(NCCNC(=O)c2ccc3[nH]ccc3c2)cc(OC)c1	-37.35
CNC(=O)c1cn[nH]c1C1CCCN1C(=O)c1ccccn1 (stereo unspecified)	122.3

Compound	Percent Effect [%]
CC1CCCN(Cc2ccc(OCc3nccn3C)cc2)C1 (stereo unspecified)	64.75
COCCN(CC1CCCN(C2Cc3ccccc3C2)C1)C(=O)CSC (stereo unspecified)	-15.09
CCOCC1CN(Cc2ccc3c(c2)OCO3)Cc2ncn(C)c21 (stereo unspecified)	101.2
CCc1nccn1C1CCCN(C(=O)c2ccc3c(c2)nnn3C)C1 (stereo unspecified)	93.39
CC(c1ccccn1)N(C)Cc1ccc(-n2ccnc2)cc1 (stereo unspecified)	100.9
CC(C)C1CN(C(=O)c2cc(=O)[nH]c(=O)[nH]2)CCCN1CC1CC1 (stereo unspecified)	26.13
Cn1nnc2c1CCN(C(=O)CC1CC1)C2COCCN1CCCC1 (stereo unspecified)	-8.962
O=C(O)C(F)(F)F.O=C(O)C(F)(F)F.c1c(CN2CCCC2)nc2n1CCN(CC1CC1)C2	-6.407
O=C(c1ccoc1)N1CCCCC1c1nc[nH]n1 (stereo unspecified)	11.28
O=C1CCCN1CCN1CCC(c2ccn[nH]2)CC1	6.838
CCC(=O)N1CCN(C(=O)Nc2cccc(C#N)c2)[C@H]2CS(=O)(=O)C[C@H]21	-1.601
Cc1cnc(C(=O)N2CCCCC2c2ccc(CN(C)C)cc2)cn1 (stereo unspecified)	6.216
Cc1cnn(CCNCc2cc(-c3ccccc3)no2)c1	2.44
N#Cc1cccnc1NCCNC(=O)N1CCCSCC1	-6.239
CCN(CCCNC(=O)c1ccc(C)[nH]c1=O)S(C)(=O)=O	-16.03
CCOCC1CN(C(=O)c2cnoc2C)Cc2cn(C)nc21.O=C(O)C(F)(F)F (stereo unspecified)	-24.2
CCOc1ncccc1C(=O)NCCN(CC)C1CC1	-2.077
Cc1cc2c(=O)n3c(nc2s1)CCN(C(=O)c1scnc1C)CC3	-10.56
COCCc1nc(CN2CC(C)(c3ccccc3)CCC2=O)no1 (stereo unspecified)	-5.62
CCNC(=O)[C@@H]1C[C@H](N)CN1c1cc(C(F)(F)F)nc(N(C)C)n1	-10.07
Cc1n[nH]c(SCCNC2CCN(c3nc4ccccc4s3)CC2)n1	-0.1074
Cc1cc(CN2CC[C@H]3[C@H]2CCN3CC(=O)N(C)C)oc1C.O=C(O)C(F)(F)F.O=C(O)C(F)(F)F	-40.85
Cc1nc(C)n(CC2CCCN2CCC(=O)N2CCCCC2)n1 (stereo unspecified)	145.3
COc1ccc(CN2CCOC[C@H]2c2nc(-c3ccncc3)c[nH]2)cc1	-8.206

Compound	Percent Effect [%]
O=C(NCCc1cc2nc(-c3ccncc3)ccn2n1)C1CCOCC1	126.4
CC(C)CN(C)S(=O)(=O)c1ccc(Cl)cc1C#N	-10.78
COCc1nc(NC(C)Cc2cc(C)n[nH]2)c2cnn(C)c2n1 (stereo unspecified)	4.118
CCS(=O)(=O)N1C[C@@H](OCc2cccnc2)[C@H]2OCCC[C@H]21.O=C(O)C(F)(F)F	-26.44
CCc1noc(C)c1C(=O)N1CCCC1c1c(C)nn(C)c1OC (stereo unspecified)	-9.828
Cc1cnc(C(=O)N2CCCC(Cn3cc(CC(C)C)nn3)C2)cn1 (stereo unspecified)	-14.05
CSCC[C@@H](CO)n1ccnc1-c1ccc(C)o1	-18.99
CO[C@H]1CN(S(=O)(=O)c2ccccc2F)C[C@@]12CCCO2	166.4
COc1cc(CNC(=O)NCc2c(C)cc(C)[nH]c2=O)ccc1C	1.509
CN(CCCc1ccccc1)C(=O)c1cn2c(n1)CNCC2	13.8
CN(C(=O)COC1CCCCC1)C1CCN(CC2CCOC2)CC1 (stereo unspecified)	-5.016
CN(Cc1ccc2c(c1)OCCO2)C(=O)NCCc1cnn(C)c1	10.28
COc1cccc([C@@H]2CN(C3CCCC3)C[C@H]2C(=O)O)c1	-6.459
CC(C)(C)n1nc(C2CC2)cc1C(=O)NC1CCN(CC(N)=O)CC1	124.1
CCS(=O)(=O)Nc1cnn(Cc2cccc(F)c2)c1	105.7
Cc1nc(N2CCCC2)nc2c1CCN(C(=O)c1ccoc1C)CC2	99.57
CN1CCC(c2nnc3ccc(C(=O)N4CCCCC4)cn23)C1.O=C(O)C(F)(F)F (stereo unspecified)	-6.443
COc1ccc(NC(=O)c2cccc(CN3CCCC3C)c2)cc1OC (stereo unspecified)	8.38
Cl.N[C@@H](Cc1ccccc1)c1nnc(S(=O)(=O)Cc2cccc(Cl)c2)o1	90.15
CS(=O)(=O)N1CC[C@H]2O[C@H](C(=O)NCc3cccnc3)CC[C@H]21	-7.533
Cc1nc(C)n(C2CCCN(C(=O)c3csc(C(C)C)n3)C2)n1 (stereo unspecified)	-3.924
Cc1ccnc(C2(C)CCCN2S(=O)(=O)c2c(C)noc2C)n1 (stereo unspecified)	125.2
CC(=O)N1CCN(C(C)C)CC(COc2ccccc2)C1 (stereo unspecified)	109.4
Cn1ncc(N2CCC(CNC(=O)[C@@H](N)c3ccccc3)CC2)cc1=O	-13.88
